Results on 57 compounds are retold here after PubChem BioAssay AID504652 (National Center for Advancing Translational Sciences (NCATS), 2011).

Out of some 360,000 compounds screened, about 11,000 (3.1%) were called active. The list comes from a sample in which actives are over-represented; it also holds similar structures and randomly drawn compounds. Values without a mark were called inactive. No stated cut-off is given here; in the data, active means activity change below about -30%; inactive means the rest.
On the % scale 0 is the no-effect control and ±100 the full control effect.

Sequence of D(1A) dopamine receptor (Homo sapiens) (P21728 whole entry, looked up): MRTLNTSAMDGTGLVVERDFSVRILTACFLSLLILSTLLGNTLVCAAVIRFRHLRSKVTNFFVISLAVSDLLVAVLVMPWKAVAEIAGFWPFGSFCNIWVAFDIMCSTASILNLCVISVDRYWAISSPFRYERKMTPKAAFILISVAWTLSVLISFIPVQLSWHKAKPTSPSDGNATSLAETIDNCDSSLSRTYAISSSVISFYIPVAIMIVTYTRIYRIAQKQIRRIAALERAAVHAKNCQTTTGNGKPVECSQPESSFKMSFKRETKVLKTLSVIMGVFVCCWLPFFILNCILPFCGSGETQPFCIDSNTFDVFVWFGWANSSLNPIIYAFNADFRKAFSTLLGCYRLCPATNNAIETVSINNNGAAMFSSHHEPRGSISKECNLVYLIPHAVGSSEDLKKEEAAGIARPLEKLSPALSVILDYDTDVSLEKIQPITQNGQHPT

This test concerns the target D(1A) dopamine receptor (Homo sapiens) (UniProt P21728). Briefly: Antagonist of Human D 1 Dopamine Receptor: qHTS. Conditions: HEK293 TREx D1 cells, calcium flux, dopamine EC80; at 10 µM; stronger effect = lower value. A digest of the protocol:
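Antagonism measured as reduced calcium response to an EC80 dopamine addition following 180 s compound pre-read; cells were inducible HEK293 Trex D1 plated overnight at 30 C, read kinetically at 1 cycle/sec.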
(Quantitative high-throughput screening tests each substance at several concentrations.)
For the compound `CCn1c(Cc2ccccc2)nnc1SCC(=O)Nc1ccccc1`, the activity change, negative = inhibition is -30.1% (active).

Consider `Cc1cccc(CSc2nc3c(c(=O)n2C)SCC3)c1`, for which the activity change, negative = inhibition was -31.4% (active). Next, `CCc1ccc(S(=O)(=O)c2nnn3c2nc(N2CCN(CC)CC2)c2sccc23)cc1`: 8.88%; `COc1ccc(S(=O)(=O)NC(C)C(=O)N2CCCCCC2)cc1` (configuration not stated): 6.5%; `O=C(COc1ccc(Cl)cc1)Nc1ccc(-c2nc3cc(Cl)ccc3o2)c(O)c1`: 3.9%.

For the compound `CN1CCN(C(=O)/C(=C\c2cccs2)NC(=O)c2cccs2)CC1`, the activity change, negative = inhibition is -40.4% (active). Next, `Cc1nc2c(-c3ccccc3)c(C)nn2c(C)c1CCC(=O)NCCc1ccccc1`: -7.07%; `O=C(COC(=O)[C@H](Cc1ccccc1)NC(=O)c1cccs1)Nc1cc(F)ccc1F`: -9.37%. `COc1cc(NC(=O)C2=CC(c3ccc(C)cc3)=NS(=O)(=O)N2C)cc(OC)c1OC`: the activity change, negative = inhibition was -12.9%. Next, `O=C(/C=C/c1ccccc1)Nc1cc(-c2nc3cc(Cl)ccc3o2)ccc1Cl`: -9.92%; `O=C(NCCCN1CCOCC1)c1ccc2c(c1)N(Cc1cccc(F)c1)C(=O)c1ccccc1S2`: -42.1% (active). With `CC(C)Sc1ncnc2c1cnn2-c1ccccc1` the figure was 11.9%; with `COC(=O)C1=C(C(=O)OC)[C@@H]2N(C)c3ccccc3[C@@]23C[C@@H](C(=O)OC)N(C(C)=O)C3=N1`, -45.5% (active); with `Cn1c(Nc2ccccc2)cc(=O)n(C)c1=O`, 4.71%. For `CO/N=C/c1ccc(N2CCN(C(=O)c3cccc(Cl)c3)CC2)c([N+](=O)[O-])c1`, the activity change, negative = inhibition was -27.5%. With `CCN(CC)C(=O)C(=O)c1cn(CC(=O)NCc2ccc3c(c2)OCO3)c2ccccc12` the figure was -3.14%; with `CCOc1ccc(OCC)c(NC(=O)CN(c2ccc(C)cc2)S(=O)(=O)c2c(C)n[nH]c2C)c1`, -7.76%. With `CCc1cccc(NC(=O)CN(C)S(=O)(=O)c2ccc3[nH]c4c(c3c2)CCCC4)c1` the figure was -15.3%; with `Fc1ccc2[nH]c3c(N4CCSCC4)ncnc3c2c1`, -30.2% (active). With `COc1ccc(C(=O)NC2CC2)cc1OC1CCN(Cc2ccc(SC)cc2)CC1` the figure was -63.9% (active); with `COc1ccc(SCc2cc(=O)c3ccc(C)c(C)c3[nH]2)cc1`, 7.95%. With `CC(=O)NCC(=O)N1CCC(n2nccc2NC(=O)CCCc2ccccc2)CC1`, the activity change, negative = inhibition was -10.3%. With `CN(c1ccc(O)cc1)c1nc(-c2cccnc2)cs1` the figure was 1.14%; with `Cc1ccc(C)n1-c1nnc(N2CCC(C(=O)NCc3ccccc3Cl)CC2)s1`, -0.53%; with `CCOc1ccccc1/C=N/NC(=O)CNC(=O)COc1ccccc1`, -1.88%. As to `O=C(CSc1nccn1-c1ccc(F)cc1)Nc1cccc2ccccc12`, the activity change, negative = inhibition was 43.1%. With `O=C(COc1ccc(Cl)cc1)NCc1nnc(SCC(=O)NCC2CCCO2)o1` (configuration not stated) the figure was -31.2% (active).

Take `CCOC(=O)c1c(NC(=O)CSc2cn(CCNC(=O)c3cccc(C(F)(F)F)c3)c3ccccc23)sc2c1CCC2`: the activity change, negative = inhibition is -11.4%. With `Cc1ccccc1-c1nc(SCC(=O)N(C)c2ccccc2)c2c(=O)n(C)c(=O)n(C)c2n1` the figure was 8.47%; with `O=C(CNC1CCCCC1)NCC1(c2ccccc2)CCCC1`, 4.83%.

With `COc1ccccc1CN(C)C(=O)c1cc2ccccc2o1`, the activity change, negative = inhibition is -35.2% (active). As to `Oc1ccccc1-c1nc(/C=C/c2ccc(F)cc2)no1`, the activity change, negative = inhibition is 3.54%. Next, `CSc1ccc(NC(=O)Cn2nnnc2-c2ccccc2F)cc1`: -8.36%; `CCCc1nn2c(=O)cc(COC(=O)c3ccc(NC(=O)COc4ccc(F)cc4)cc3)nc2s1`: -16.4%.

With `COc1cc(OC)cc(C(=O)Nc2ccc3nc(Nc4cccc(C(F)(F)F)c4)cc(C)c3c2)c1`, the activity change, negative = inhibition was -9.91%. `Cc1cc(C)cc(NC(=O)CSc2oc(-c3ccccc3)nc2S(=O)(=O)c2ccc(Cl)cc2)c1`: the activity change, negative = inhibition was -12.1%.

As to `CSc1ccc(C2C(C(=O)Nc3ccccc3)=C(C)Nc3nc4ccccc4n32)cc1` (configuration not stated), the activity change, negative = inhibition is 3.8%. For the compound `COc1ccccc1-c1cc(C(F)(F)F)nc(S(=O)(=O)CCCC(=O)Nc2ccc(F)cc2F)n1`, the activity change, negative = inhibition is -9.9%. Next, `CC(C)C[C@H](NC(=O)C1CCC(CNC(=O)[C@@H]2CCCN2C(=O)OC(C)(C)C)CC1)C(=O)O` (some centres not stated): -1.98%; `O=C(Nc1ccc([N+](=O)[O-])cc1)C1CC12CCC2` (configuration not stated): -56.8% (active). Next, `CCn1cc2nc(SCc3cccc(F)c3)n(CCc3ccccc3)c(=O)c2n1`: 11.7%. Next, `CCCCn1c(=N)c(S(=O)(=O)c2ccccc2)cc2c(=O)n3cccc(C)c3nc21`: 1.3%; `Cc1ccc(C(=O)N/C(=C\c2cn(C)c3ccccc23)C(=O)N2CCN(C)CC2)cc1`: 10.2%; `Cc1cccc(NC(=O)C2CCN(S(=O)(=O)c3c(C)noc3/C=C/c3ccco3)CC2)c1`: -5.72%.

As for `Cc1ccc(-c2nc(Cn3c(=O)cc(-c4ccccc4)c4c(C)nn(C)c43)c(C)o2)cc1`, the activity change, negative = inhibition is 12%. Next, `CCOc1ccc(OCC)c(NC(=O)c2c(C)nn(-c3ccccc3)c2-n2cccc2)c1`: 7.71%; `O=C(CCc1nc(CN2CCN(S(=O)(=O)c3ccc(Cl)cc3)CC2)no1)N1CCCCC1`: -4.7%; `O=C(Cn1cnc2c(cnn2-c2ccccc2)c1=O)NCc1ccccc1`: 5.27%.

Regarding `Cc1nc(CNS(=O)(=O)c2cc([N+](=O)[O-])ccc2C)cs1`, the activity change, negative = inhibition is 8.15%. Next, `COc1ccc(CCNc2ncnc3nc[nH]c23)cc1OC`: -23.9%; `CCNS(=O)(=O)c1ccc(NC(=O)CSc2nc(-c3ccco3)cc(C(F)(F)F)n2)cc1`: 7%; `COCCCNC(=O)c1ccc(NC(=O)c2nsc3ccccc23)cc1`: -4.68%. Regarding `CN(CC1CCCO1)S(=O)(=O)c1ccc(C(=O)Nc2ccc([N+](=O)[O-])cc2)cc1` (configuration not stated), the activity change, negative = inhibition is -32.3% (active). With `Cc1nc(N)[nH]c(=O)c1Oc1cccc(C(F)(F)F)c1` the figure was 7.25%; with `CCOc1ccc(NC(=O)N(CC(C)C)CC(C)C)cc1`, -10.6%; with `O=C(C1CCCN(S(=O)(=O)c2ccccc2)C1)N1CCN(c2ccc(F)cc2)CC1` (configuration not stated), -43.7% (active).

Consider `O=C(CCN1CCN(c2ccccc2)CC1)NNC(=S)Nc1ccccc1`, for which the activity change, negative = inhibition was -7.38%.
